Measured values taken from PubChem BioAssay AID1851 (National Center for Advancing Translational Sciences (NCATS), 2009).
Values joined by “and” are separate entries in the source; they are usually repeats but may differ in a detail not shown here. Equal values may be shown once. Screen size: about 16,000 compounds; about 4,000 (25%) were called active. Another 26% or so got no clear call; they are omitted. Calls come from the whole dose curve; as a rule, active = well fitted curve in the direction sought with a large enough effect; inconclusive = small, poorly fitted or top-dose-only effect, or effect the other way; inactive = no such curve, though single readings can be large or run the other way. The list is a sample of the results. Where a structure was tested more than once in an assay, its records may differ in their call.
% is set by controls: 0 for no effect and ±100 for the full control effect.

Each compound was assayed against Cytochrome P450 2C9 (Homo sapiens) (UniProt P11712) (assay: Cytochrome panel assay with activity outcomes). Conditions: recombinant CYP, pro-luciferin dealkylation, luminescence, p450-cyp2c9; series mostly up to 57.1 µM; activity, negative = inhibition: at the top concentration.
Sequence of Cytochrome P450 2C9 (Homo sapiens) (P11712 whole entry, looked up): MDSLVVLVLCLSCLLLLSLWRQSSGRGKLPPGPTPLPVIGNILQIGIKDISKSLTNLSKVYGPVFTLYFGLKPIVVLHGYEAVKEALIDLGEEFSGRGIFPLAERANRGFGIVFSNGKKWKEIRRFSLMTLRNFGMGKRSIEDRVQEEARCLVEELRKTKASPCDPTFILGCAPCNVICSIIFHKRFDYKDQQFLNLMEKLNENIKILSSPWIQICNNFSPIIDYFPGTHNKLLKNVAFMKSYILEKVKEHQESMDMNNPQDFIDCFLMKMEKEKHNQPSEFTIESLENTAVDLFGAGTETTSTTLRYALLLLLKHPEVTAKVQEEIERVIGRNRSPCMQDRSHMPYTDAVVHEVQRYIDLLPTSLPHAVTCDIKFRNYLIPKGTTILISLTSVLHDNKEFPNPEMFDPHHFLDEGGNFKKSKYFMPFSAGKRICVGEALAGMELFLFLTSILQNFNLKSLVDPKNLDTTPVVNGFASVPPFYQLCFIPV
With `O=C(NCP(=O)(O)O)c1cccnc1` the activity, negative = inhibition was 1.84% [at 11.4 µM] (inactive). In the case of `COC(=O)[C@@H]1[C@@H](O)[C@@]2(O)c3c(OC)cc(OC)cc3O[C@@]2(c2ccc(OC)cc2)[C@H]1c1ccccc1`, the activity, negative = inhibition is reported as -21.1% [at 11.4 µM] (inactive). In the case of `CCN1CCN(c2ccc(NC(=O)C(C)C)cc2Cl)CC1`, the “activity, negative = inhibition” value is reported as -14.2% (inactive). In the case of `Cc1c([C@@H](C)[C@H]2NC[C@H](C)C[C@@H]2O)ccc2c1C[C@@H]1[C@H]2CC=C2C[C@@H](O)CC[C@@]21C`, the activity, negative = inhibition is reported as 2.85% [at 11.4 µM] (inactive). `C=CCN1C[C@H](C)N([C@H](c2ccc(C(=O)N(CC)CC)cc2)c2cccc(O)c2)C[C@H]1C` was tested, and the AC50 was 3980 nM (active). For `CCCCCCCC/C=C\CCCCCCCC(N)=O`, the “activity, negative = inhibition” value was -12.7% (inactive). In the case of `COC(=O)c1cc2c(cn1)[nH]c1ccccc12`, the “activity, negative = inhibition” value is reported as 15% (inactive). In the case of `CCC1(CCSC(=N)N)C(=O)NC(=O)NC1=O`, the “activity, negative = inhibition” value is reported as 12.6% [at 11.4 µM] (inactive). For `CCCCN(CCCC)CCC(O)c1cc2c(Cl)cc(Cl)cc2c2cc(C(F)(F)F)ccc12` (stereo unspecified), the “activity, negative = inhibition” value was 4.34% [at 25.6 µM] (inactive). With `CC[C@H](CO)NC(=O)[C@@H]1C=C2c3cccc4c3c(cn4C)C[C@@H]2N(C)C1` the “activity, negative = inhibition” value was -11.5% (inactive). `c1ccc2cc(CC3=NCCN3)ccc2c1` was tested, and the “activity, negative = inhibition” value was 17.4% (inactive). `CCC(COC(=O)NC)NC(=O)Oc1ccccc1` (stereo unspecified) was tested, and the “activity, negative = inhibition” value was 21.5% (inactive). `O=C(O)/C=C(\CC(=O)O)C(=O)O` was tested, and the “activity, negative = inhibition” value was -16.9% [at 11.4 µM] (inactive). For `Cc1o[nH]c(=O)c1C[C@H](N)C(=O)O`, the AC50 was “inactive and 10 µM (active)”. With `CCCCCC[C@H]1C(=O)O[C@H](C)[C@H](NC(=O)c2cccc(NC=O)c2O)C(=O)O[C@@H](C)[C@H]1OC(=O)CC(C)C` the activity, negative = inhibition was -45.8% [at 25.6 µM] (inactive). `COc1ccc(C[C@@H](N)c2ccc(OC)cc2)cc1` was tested, and the “activity, negative = inhibition” value was -15.8% [at 11.4 µM] (inactive). With `Cc1ccc(C(=O)C2C(=O)c3ccccc3C2=O)cc1` the AC50 was 2240 nM (active). With `c1cncc(CNCCN2CCNCC2)c1` the activity, negative = inhibition was -12% [at 11.4 µM] (inactive). For `CN(C(=O)Cc1ccc(Cl)c(Cl)c1)[C@@H](CN1CCCC1)c1cccc(OCC(=O)O)c1`, the activity, negative = inhibition was “inactive”. `CNCCc1cnc[nH]1` was tested, and the “activity, negative = inhibition” value was 4.83% (inactive). For `Cc1cc(C)nc(NC2=NCCS2)n1`, the “activity, negative = inhibition” value was -12.5% (inactive). `O=C1C[C@@H](c2ccc(O)cc2)Oc2cc(O)cc(O)c21` was tested, and the activity, negative = inhibition was -29% [at 25.6 µM] (inactive). In the case of `N[C@@H](CSC1c2ccccc2-c2ccccc21)C(=O)O`, the activity, negative = inhibition is reported as -21.1% [at 11.4 µM] (inactive). With `O=[N+]([O-])c1cc(-c2ccc([As](=O)(O)O)cc2)ccc1[As](=O)(O)O` the activity, negative = inhibition was 16.8% [at 11.4 µM] (inactive). In the case of `CC(=O)O[C@@H]1CN2CCC1CC2`, the “activity, negative = inhibition” value is reported as 23.8% (inactive). In the case of `CN1[C@H]2CC(=O)C[C@@H]1[C@@H](O)C2`, the “activity, negative = inhibition” value is reported as -10.5% [at 25.6 µM] (inactive). In the case of `NCCc1c[nH]c2ccccc12`, the “activity, negative = inhibition” value is reported as 15.6% (inactive). `C=C(C)c1ccccc1` (tested in a mixture with another compound) was tested, and the “activity, negative = inhibition” value was -0.349% [at 11.4 µM] (inactive). For `O=C1N[C@@]2(CN3CCC2CC3)C(=O)N1CN(Cc1ccccc1)c1ccccc1`, the “activity, negative = inhibition” value was -7.38% [at 11.4 µM] (inactive). `N=C(N)n1cc(/C=N\N=C(N)N)cn1` was tested, and the activity, negative = inhibition was 5.35% [at 11.4 µM] (inactive). For `O=S(=O)(O)/C(=C\c1ccccc1)c1ccccc1` (tested in a mixture with another compound), the activity, negative = inhibition was -14.8% [at 11.4 µM] (inactive). With `CCc1cc2c(nc1CC)CCN(CC/C(C)=N/OC)C2` the activity, negative = inhibition was 7.8% [at 11.4 µM] (inactive). In the case of `CCOC(=O)N1CCC(NC(=O)CCc2nc(C3=CCN(C)CC3)no2)CC1`, the “activity, negative = inhibition” value is reported as -27.6% (inactive). `OC(c1ccccc1)(c1ccccc1)C1CCNCC1` was tested, and the activity, negative = inhibition was -22.6% [at 25.6 µM] (inactive). `O=C(O)C(O)(c1ccc(-c2ccccc2)cc1)c1ccc(-c2ccccc2)cc1` was tested, and the AC50 was 3160 nM (active). With `O=C1Nc2ccc(I)cc2/C1=C/c1cc(Br)c(O)c(Br)c1` the AC50 was 12600 nM (active). For `O=C1NC(=O)N(CCNc2ncc(C(F)(F)F)cc2Cl)C(=O)C1/C=N/OCc1c(F)cccc1Cl` (stereo unspecified), the AC50 was 794 nM (active). With `C/C(O)=C(/C#N)C(=O)Nc1cc(Br)ccc1Br` the “activity, negative = inhibition” value was 15.6% (inactive). For `O=C(O)C[C@H]1NCc2cc3ccccc3nc21`, the activity, negative = inhibition was -0.422% [at 11.4 µM] (inactive). `COC(=O)c1[nH]c2ccc(Br)cc2c1NC(=O)Oc1ccccc1` was tested, and the AC50 was 8910 nM (active). `O=C1C2CCN(CC2)C1(CO)CO` was tested, and the AC50 was 63.1 nM (active) and the activity, negative = inhibition was -2.93% [at 11.4 µM] (inactive). `Cc1nc(N)sc1CCN` was tested, and the activity, negative = inhibition was “inactive”. For `O=C(O)CNC(=O)[C@@H](CS)Cc1ccccc1`, the “activity, negative = inhibition” value was 28.1% (inactive). `CC(=O)NCCc1c[nH]c2ccccc12` was tested, and the “activity, negative = inhibition” value was 4.14% (inactive). With `CC[C@H](Oc1ccc(Cl)cc1)C(=O)OC1C[C@H]2CC[C@@H](C1)N2C` (stereo partly specified) the AC50 was 100 nM (active). For `O=c1[nH]c(=O)n(CCC2=CCCCC2)c(O)c1C=Nc1cccc(F)c1`, the “activity, negative = inhibition” value was -22% (inactive). `C(=NC12CN3CN(CN(C3)C1)C2)c1cccs1` was tested, and the “activity, negative = inhibition” value was -20.8% (inactive). In the case of `Nc1nc(N)c(Cn2ccnc2)c(=O)[nH]1`, the activity, negative = inhibition is reported as -12.8% [at 11.4 µM] (inactive). In the case of `N[C@@H](Cn1oc(=O)[nH]c1=O)C(=O)O`, the “activity, negative = inhibition” value is reported as -4.2% (inactive). `Cc1cc(OCC(=O)OC(C)C)c2c3c(c(=O)oc2c1)CCCC3` was tested, and the AC50 was 2000 nM (active). In the case of `CCC(=O)Nc1ccc(N2CCN(CC)CC2)c(Cl)c1`, the “activity, negative = inhibition” value is reported as -6.79% (inactive). With `O=C1CCCN1CC#CCN1CCCC1` the AC50 was 2000 nM (active). In the case of `C[N+]1(C)CCN(c2ccccc2)CC1`, the activity, negative = inhibition is reported as “inactive”. In the case of `CN(C)C=C1C(=O)N(C2CCCCC2)C(=O)N(C2CCCCC2)C1=O`, the AC50 is reported as 2240 nM (active). For `O=C(O)c1cc(N=Nc2ccc([As](=O)(O)O)cc2)ccc1O`, the activity, negative = inhibition was 11.3% [at 11.4 µM] (inactive).
